Assay outcomes deposited in PubChem by National Center for Advancing Translational Sciences (NCATS).
Only a selection was taken, and hits are over-represented in it overall.
PKM2 inhibitor: qHTS Assay for Inhibitors of Human Muscle isoform 2 Pyruvate Kinase. Pyruvate kinase PKM (Homo sapiens), P14618. purified PKM2, ATP generation, Kinase-Glo luminescence. Potency, µM (doses to about 57.5 µM), without a hit: top-dose activity change, negative = inhibition, actives largely listed as inhibitors. actives 0.058% (n = 260,000); active = well fitted inhibition curve with a large enough effect; note: nearly all actives have a fitted effect of over 60% in size
Target sequence (P14618 whole entry, looked up, canonical isoform): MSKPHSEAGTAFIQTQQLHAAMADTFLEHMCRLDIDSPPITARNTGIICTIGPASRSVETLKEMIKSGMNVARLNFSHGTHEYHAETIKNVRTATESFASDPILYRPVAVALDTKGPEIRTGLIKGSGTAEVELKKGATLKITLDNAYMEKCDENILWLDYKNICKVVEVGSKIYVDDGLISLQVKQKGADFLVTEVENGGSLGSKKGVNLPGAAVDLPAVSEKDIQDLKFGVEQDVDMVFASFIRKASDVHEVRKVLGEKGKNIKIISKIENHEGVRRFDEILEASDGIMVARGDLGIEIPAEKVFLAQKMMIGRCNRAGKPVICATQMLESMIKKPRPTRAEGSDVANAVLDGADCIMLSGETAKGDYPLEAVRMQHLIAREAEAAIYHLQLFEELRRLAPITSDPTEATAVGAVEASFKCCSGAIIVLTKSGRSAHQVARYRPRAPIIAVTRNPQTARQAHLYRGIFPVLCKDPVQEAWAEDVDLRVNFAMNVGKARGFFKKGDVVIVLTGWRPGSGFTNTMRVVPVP
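Coupled luciferase luminescence (Kinase-Glo) detects ATP generated from 0.1 mM ADP and 0.5 mM PEP in imidazole buffer pH 7.2 with KCl, MgCl2; 1 h at room temperature. Enzyme at intermediate activity; normalized to uninhibited and no-enzyme controls.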
Starred values were filed as active, the others as inactive; [ ] = remark or other dose. Potency is the fitted concentration of half-maximal effect.

SMILES | PKM2 inhibitor
O=C(CSc1nc2ccc(Cl)cc2[nH]1)c1cccs1 | 53%
COc1ccc(-c2csc(NC(=O)c3cccs3)c2C(=O)O)cc1OC | 22µM*
COc1ccc(-c2ccc(Nc3ccc(C(=O)N4CCOCC4)cc3)nn2)cc1OC | 5%
CCOC(=O)C(CO)(NC(C)=O)C(=O)OCC | 4%
O=[N+]([O-])c1ccc(Sc2nnnn2-c2ccccc2)nc1 | 64%
Cc1ccc(-c2nc3ccccc3n2C)o1 | 13µM*
COc1ccc(-c2cc3nc(C)n(N)c(=O)c3s2)cc1 | 4µM*
Clc1nccnc1N/N=C/c1ccc(Br)cc1 | 14µM*
COc1cc(/C=N\Nc2nc(-c3ccc(C)cc3)c(NC(C)=O)s2)ccc1O | 72%
Cc1ccc(N=Cc2c(C)[nH]n(-c3nc4ccccc4[nH]3)c2=O)cc1 | 10µM*
Cc1cc(-c2ccco2)c(C#N)c2nc3ccccc3n12 | 55%
COc1ccc(S(=O)(=O)N2CCc3cc(OC)c(OC)cc3C2)cc1 | 91%
COC(=O)c1ccc(S(=O)(=O)c2ccccc2)c(N)c1 | 44%
COc1cccc(/C=N/Nc2nccnc2Cl)c1O | 14µM*
Cc1ccc(C2CC(c3ccccc3)=NN2C(=S)Nc2ccccc2)o1 (stereo not given) | 36%
Cc1n[nH]c(=O)nc1NCc1ccco1 | 33%
Cc1nc2ccc(C(=O)NCc3ccc4c(c3)OCO4)cc2s1 | 36%
Cc1noc(/C=C/c2ccco2)c1S(=O)(=O)N1CCC(C(=O)N2CCc3ccccc3C2)CC1 | 89%
Cc1cc(C)c(S(=O)(=O)N2CCN(C(=O)CCn3nc(C)c(C)c3C)CC2)c(C)c1 | 80%
COc1cccc(CSc2nc3ccncc3[nH]2)c1 | 14µM*
Oc1ccc(-c2nc3ccc4ccccc4c3c3c2CCC3)cc1O | 48%
CC(=O)N1CC=CC1(CC(C)C)C(=O)NCc1ccc(C)o1 (stereo not given) | 32%
Cc1ccc(C(=O)O/N=C(\N)c2ccccn2)cc1 | 5.6µM*
CNCc1nc2ccccc2[nH]1 | 59%
Cc1cc2c(cc1S(=O)(=O)CCC(=O)N(C)C1CCCCC1)OCC(=O)N2 | 33%
SMILES | PKM2 inhibitor
CCNc1nc(SCC(=O)Nc2ccc(Cl)c(Cl)c2)nc(N2CCOCC2)n1 | 56%
O=C(COc1ccc(S(=O)(=O)N2CCOCC2)cc1Cl)NCC1CCCO1 (stereo not given) | 33%
CCO[C@H]1OC(C(=O)NC2CC2)=C[C@@H](c2csc3ccccc23)[C@@H]1CCCO | 30%
COc1ccc(-c2ccc(=O)n(CC(=O)Nc3cccc(O)c3)n2)cc1OC | 53%
Cc1ccc(S(=O)(=O)NCCc2ccncc2)cc1C | 34%
COc1cc(/C=N/Nc2nn3cnnc3c3ccccc23)ccc1O | 25µM*
c1coc(-c2nc3ccccc3nc2-c2ccco2)c1 | 30%
O=C(COc1ccccc1F)Nc1ccc(S(=O)(=O)Nc2nccs2)cc1 | 49%
Cc1cccc(/C(N)=N/OC(=O)c2ccc3c(c2)OCO3)c1 | 11µM*
COc1ccc(NC(=O)c2ccccn2)cc1 | 14µM*
Nc1ccc2nc(Cc3ccccc3)[nH]c2c1 | 80%
Cc1nc2ccc(N=NN(C)C)cc2[nH]1 | 62%
Cc1ccc(-c2nn(-c3ccccc3)cc2C2SCC(=O)N2Cc2ccccc2)o1 (stereo not given) | 40%
CCOC(=O)c1c(-c2ccc(C)o2)csc1NC(=O)COC(=O)c1ccc(NC(N)=O)cc1 | 33%
CC1CN(c2nc3c(c(=O)[nH]c(=O)n3C)n2Cc2ccccc2F)CC(C)O1 (stereo not given) | 32%
O=C(CN1CCSC1=NCc1ccccc1)c1ccc(Cl)cc1 | 36%
Cc1cc(C)n(C(=O)c2cc3c(s2)CCCC3)n1 | -10%
O=C(c1ccc2c(c1)OCCO2)N1CCN(Cc2ccccc2)CC1 | 32%
Cc1ccc(-c2cc(-c3ccc(Cl)cc3)c(C#N)c(N)n2)o1 | 58%
CC(C)CCN1CCN(Cc2cccc3cccnc23)CC1CCO (stereo not given) | 37%
O=C(Nc1ccccn1)c1onc2c1CCCC2 | 14µM*
CSCCC(NC(=O)c1ccccc1Br)C(=O)Nc1ccc(C)cc1 (stereo not given) | -12%
Cc1ccc(NC(=O)c2ccc(Cl)c(N3C(=O)C=CC3=O)c2)cc1 | 119%
Cc1nn(-c2nc3ccccc3[nH]2)c(=O)c2ccccc12 | 16µM*
Cc1ccc(S(=O)(=O)Nc2cc(C)c(O)c(Sc3n[nH]c(C)n3)c2)cc1 | 32%
Cn1ncc(Cl)c1C(=O)N1CCC(Cc2ccccc2)CC1 | 60%
CCc1nc2ccccc2n1Cc1cc(=O)n2cc(C)ccc2n1 | 73%
COc1cccc(CNC(=O)CCC2CCCN(C(=O)c3cc(C4CC4)[nH]n3)C2)c1 (stereo not given) | 139%
CC(=O)c1c(C)[nH]c(C(=O)Nc2ccc(C)cc2Br)c1C | 59%
